Measurements taken from PubChem BioAssay (Tox21).
The source made the active and inactive calls. Unless noted, the call rests on the fitted dose curve; in most records, active means well fitted curve in the direction sought with a large enough effect in the repeat runs; inconclusive means weak or mixed curves; inactive means no such curve, though single readings can be large; an effect the other way counts as inactive or inconclusive.

Legend:
[1] = qHTS assay to identify small molecule antagonists of the glucocorticoid receptor (GR) signaling pathway - cell viability counter screen (AID 720693); further: nearly all actives have a fitted effect of over 55% in size; further: potency means the concentration at half of the fitted maximal effect
[2] = qHTS assay for identifying genotoxic compounds that show differential cytotoxicity against isogenic chicken DT40 cell lines with known DNA damage response pathways - wild type cell line (AID 743012); further: nearly all actives have a fitted effect of over 60% in size
Procedure, shortened: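 CellTiter-Glo luminescence readout of viability in wild type DT40 cells after 40 h compound exposure at 37 C/5% CO2; 300 cells/well; reagent incubated 30 min at room temperature before reading.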

[3] = qHTS assay for identifying genotoxic compounds that show differential cytotoxicity against isogenic chicken DT40 cell lines with known DNA damage response pathways - Rad54/Ku70 mutant cell line (AID 743015); further: nearly all actives have a fitted effect of over 60% in size; further: potency means the concentration at half of the fitted maximal effect
[4] = qHTS assay to identify small molecule antagonists of the androgen receptor (AR) signaling pathway - cell viability counter screen (AID 743033; further: nearly all actives have a fitted effect of over 45% in size; further: potency means the concentration at half of the fitted maximal effect)
[5] = qHTS assay to identify small molecule antagonists of the androgen receptor (AR) signaling pathway using the MDA cell line - cell viability counter screen (AID 743041; further: nearly all actives have a fitted effect of over 45% in size)
Procedure, shortened: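 Using the breast carcinoma line MDA-kb2 AR-luc, test chemicals were co-incubated with R1881 for 16 h; CellTiter-Fluor reagent, added at 15.5 h, provided a fluorescence measure of live cells.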

[6] = test system: thyroid hormone receptor (rat, GH3 cells); test: qHTS assay to identify small molecule agonists of the thyroid receptor (TR) signaling pathway (AID 743066; calls by dose curve)
[7] = qHTS assay to identify small molecule antagonists of the estrogen receptor alpha (ER-alpha) signaling pathway - cell viability counter screen (AID 743074; calls by dose curve; further: nearly all actives have a fitted effect of over 45% in size; further: potency means the concentration at half of the fitted maximal effect)
[8] = target: Estrogen receptor (Homo sapiens) (UniProt P03372); test: qHTS assay to identify small molecule agonists of the estrogen receptor alpha (ER-alpha) signaling pathway (AID 743075; calls by dose curve; further: potency means the concentration at half of the fitted maximal effect)
Chain of Estrogen receptor (Homo sapiens) (P03372 whole entry, looked up): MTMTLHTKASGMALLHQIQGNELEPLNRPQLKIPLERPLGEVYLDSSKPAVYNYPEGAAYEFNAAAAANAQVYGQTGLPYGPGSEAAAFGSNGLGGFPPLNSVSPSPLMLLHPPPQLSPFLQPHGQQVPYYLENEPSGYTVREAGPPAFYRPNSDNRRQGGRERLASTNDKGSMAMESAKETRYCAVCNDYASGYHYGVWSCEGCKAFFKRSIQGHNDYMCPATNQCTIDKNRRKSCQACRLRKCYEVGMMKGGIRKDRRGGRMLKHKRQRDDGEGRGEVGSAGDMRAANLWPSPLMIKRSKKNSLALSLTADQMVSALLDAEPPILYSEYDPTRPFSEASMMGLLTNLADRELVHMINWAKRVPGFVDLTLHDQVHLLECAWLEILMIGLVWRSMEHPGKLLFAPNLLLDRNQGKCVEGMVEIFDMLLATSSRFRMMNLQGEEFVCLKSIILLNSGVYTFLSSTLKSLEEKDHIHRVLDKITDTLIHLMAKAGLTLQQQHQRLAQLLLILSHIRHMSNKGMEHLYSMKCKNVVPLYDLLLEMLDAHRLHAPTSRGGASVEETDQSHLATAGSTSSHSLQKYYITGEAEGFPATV

[9] = qHTS assay to identify small molecule antagonists of the estrogen receptor alpha (ER-alpha) signaling pathway using the BG1 cell line (AID 743080; calls by dose curve; further: nearly all actives have a fitted effect of over 25% in size; further: potency means the concentration at half of the fitted maximal effect)
Procedure, shortened: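 Antagonist mode: compounds in DMSO were pinned onto BG1-Luc-4E2 cells alongside 17beta-estradiol agonist, incubated 21.5 h, and ERE-driven luciferase measured with ONE-Glo. Cytotoxicity was multiplexed using CellTiter-Fluor fluorescence.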

[10] = qHTS assay to identify small molecule antagonists of the estrogen receptor alpha (ER-alpha) signaling pathway using the BG1 cell line - cell viability counter screen (AID 743081);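 further: compound given together with 17beta-estradiol as the ER stimulus; nearly all actives have a fitted effect of over 45% in size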; further: potency means the concentration at half of the fitted maximal effect
Aromatase (Homo sapiens) = Aromatase (Homo sapiens) (UniProt P11511); test: qHTS assay to identify aromatase inhibitors (AID 743083); further: nearly all actives have a fitted effect of over 55% in size; further: potency means the concentration at half of the fitted maximal effect
Chain of Aromatase (Homo sapiens) (P11511 whole entry, looked up): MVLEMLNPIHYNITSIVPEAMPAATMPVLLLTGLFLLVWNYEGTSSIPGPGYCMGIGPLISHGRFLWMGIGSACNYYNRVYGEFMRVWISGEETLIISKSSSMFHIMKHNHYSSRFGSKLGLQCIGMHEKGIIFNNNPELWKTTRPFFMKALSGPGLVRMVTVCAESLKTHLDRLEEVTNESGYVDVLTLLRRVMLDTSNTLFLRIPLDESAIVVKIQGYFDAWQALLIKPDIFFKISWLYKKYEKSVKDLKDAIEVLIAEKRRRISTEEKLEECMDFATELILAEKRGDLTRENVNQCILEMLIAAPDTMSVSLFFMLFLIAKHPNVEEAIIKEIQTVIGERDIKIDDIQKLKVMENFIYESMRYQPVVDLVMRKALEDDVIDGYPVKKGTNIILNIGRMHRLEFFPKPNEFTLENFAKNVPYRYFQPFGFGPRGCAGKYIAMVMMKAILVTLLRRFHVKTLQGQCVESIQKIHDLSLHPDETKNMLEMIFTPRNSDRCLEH

[11] = qHTS assay to identify small molecule antagonists of the thyroid receptor (TR) signaling pathway (AID 743065); further: nearly all actives have a fitted effect of over 55% in size; further: potency means the concentration at half of the fitted maximal effect
Procedure, shortened: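 Antagonism measured as loss of luciferase signal in GH3 cells stably carrying a TRE-luciferase reporter, co-treated with compound and T3 (1 nM final) for 23.5 h at 37 C. Viability was read in the same well by CellTiter-Fluor.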

[12] = target: Estrogen receptor (Homo sapiens) (UniProt P03372); test: qHTS assay to identify small molecule antagonists of the estrogen receptor alpha (ER-alpha) signaling pathway (AID 743069; active means well fitted curve in the direction sought with a large enough effect in the signal ratio in the repeat runs, not every such curve was filed as active; inconclusive means weak or mixed curves, or effect the other way; inactive means no such curve, though single readings can be large or run the other way; the % refers to the signal ratio)
Procedure, shortened: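 Fluorescence intensity from a beta-lactamase FRET substrate served as the read-out. Cells: HEK293 with stably integrated ER-alpha-UAS-bla reporter. Agonist 17beta-estradiol was co-added with compounds; incubation 18 hr at 37C, substrate 2 hr at room temperature.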

[13] = target: Estrogen receptor (Homo sapiens) (UniProt P03372); test: qHTS assay to identify small molecule agonists of the estrogen receptor alpha (ER-alpha) signaling pathway using the BG1 cell line (AID 743079); details: BG1Luc4E2 cells, ERE-luciferase agonist, 22 h; activation: at 70.3 µM (top of the series); further: nearly all actives have a fitted effect of over 20% in size
[14] = qHTS assay for identifying genotoxic compounds that show differential cytotoxicity against isogenic chicken DT40 cell lines with known DNA damage response pathways - Rev3 mutant cell line (AID 743014); further: potency means the concentration at half of the fitted maximal effect; nearly all actives have a fitted effect of over 55% in size
[15] = qHTS assay to identify small molecule antagonists of the thyroid receptor (TR) signaling pathway - cell viability counter screen (AID 743064); further: nearly all actives have a fitted effect of over 50% in size; further: potency means the concentration at half of the fitted maximal effect
Procedure, shortened: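 In-well cytotoxicity read by CellTiter-Fluor (30 min, 37 C) following 23.5 h exposure of GH3 cells bearing a TRE-luciferase sensor. Compounds were added alongside 1 nM (final) T3 to drive TR transactivation.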

[16] = target: Androgen receptor (Homo sapiens) (UniProt P10275); test: qHTS assay to identify small molecule antagonists of the androgen receptor (AR) signaling pathway (AID 743035; active means well fitted inhibition curve with a large enough effect in the signal ratio in the repeat runs, not every such curve was filed as active; inconclusive means weak or mixed curves, or effect the other way; inactive means no such curve, though single readings can be large or run the other way; the % refers to the signal ratio; further: potency means the concentration at half of the fitted maximal effect)
Chain of Androgen receptor (Homo sapiens) (P10275 whole entry, looked up): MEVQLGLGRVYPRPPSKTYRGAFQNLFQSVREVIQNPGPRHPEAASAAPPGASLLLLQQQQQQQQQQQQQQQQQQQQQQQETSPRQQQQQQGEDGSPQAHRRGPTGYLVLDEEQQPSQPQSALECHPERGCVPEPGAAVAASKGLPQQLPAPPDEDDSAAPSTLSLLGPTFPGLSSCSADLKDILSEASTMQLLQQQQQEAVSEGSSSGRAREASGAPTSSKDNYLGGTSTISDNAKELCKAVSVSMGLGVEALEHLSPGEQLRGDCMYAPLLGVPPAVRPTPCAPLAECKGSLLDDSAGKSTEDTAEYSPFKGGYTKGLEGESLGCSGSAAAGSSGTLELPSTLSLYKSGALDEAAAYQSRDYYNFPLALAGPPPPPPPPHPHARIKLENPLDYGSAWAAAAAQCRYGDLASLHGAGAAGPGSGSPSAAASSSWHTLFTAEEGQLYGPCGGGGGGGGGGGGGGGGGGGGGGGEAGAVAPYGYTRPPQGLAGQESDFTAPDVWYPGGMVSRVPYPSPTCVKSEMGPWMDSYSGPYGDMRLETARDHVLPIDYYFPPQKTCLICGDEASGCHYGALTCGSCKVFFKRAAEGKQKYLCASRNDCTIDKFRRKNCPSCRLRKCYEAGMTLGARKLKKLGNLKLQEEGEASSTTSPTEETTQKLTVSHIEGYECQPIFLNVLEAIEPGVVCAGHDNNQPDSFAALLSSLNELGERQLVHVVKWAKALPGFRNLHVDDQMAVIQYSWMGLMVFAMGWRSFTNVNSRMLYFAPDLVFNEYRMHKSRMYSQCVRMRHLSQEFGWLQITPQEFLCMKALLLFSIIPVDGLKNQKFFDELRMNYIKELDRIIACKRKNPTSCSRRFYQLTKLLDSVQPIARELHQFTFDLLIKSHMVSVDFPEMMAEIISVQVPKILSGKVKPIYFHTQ
Procedure, shortened: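 AR-bla HEK293 reporter cells; 4 h settle at 37C/5% CO2; compound + R1881 agonist, 16 h at 37C; LiveBLAzer B/G FRET substrate 2 h RT; fluorescence intensity read. qHTS format.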

[17] = target: Androgen receptor (Homo sapiens) (UniProt P10275); test: qHTS assay to identify small molecule agonists of the androgen receptor (AR) signaling pathway (AID 743036; active means well fitted activation curve with a large enough effect in the signal ratio in the repeat runs, with a control signal flat, not every such curve was filed as active; inconclusive means weak or mixed curves, or effect the other way; inactive means no such curve, though single readings can be large or run the other way; the % refers to the signal ratio)
Procedure, shortened: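 Activation was read as beta-lactamase FRET signal from LiveBLAzer B/G substrate, added for 2 h at room temperature. Before that, GeneBLAzer AR-UAS-bla GripTite (HEK293) cells had 16 h compound exposure at 37C.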

[18] = target: Androgen receptor (Homo sapiens) (UniProt P10275); test: qHTS assay to identify small molecule agonists of the androgen receptor (AR) signaling pathway using the MDA cell line (AID 743040; further: nearly all actives have a fitted effect of over 20% in size)
Procedure, shortened: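 Stable MMTV-luciferase reporter in MDA-kb2 cells; note the promoter carries GR as well as AR response elements. 16 h compound treatment, 37C, 0% CO2; ONE-Glo luminescence endpoint.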

[19] = target: Androgen receptor (Homo sapiens) (UniProt P10275); test: qHTS assay to identify small molecule antagonists of the androgen receptor (AR) signaling pathway using the MDA cell line (AID 743042)
Procedure, shortened: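 Antagonist mode: compounds plus R1881 agonist added to MDA-kb2 AR-luc cells, incubated 16 h at 37C. Luciferase reporter luminescence quantified, with multiplexed CellTiter-Fluor readout for cell viability.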

Measured: Potency

Cc1c([N+](=O)[O-])cc2c(c1[N+](=O)[O-])C(C)(C)CC2(C)C
inactive: [1] | [2] | [3] | [4] | [5] | [6] | [7] | [10]
active: [8] 21.9 µM [inconclusive] | [9] 15.4 µM | Aromatase (Homo sapiens) 27.3 µM

O=C(Cl)c1ccccc1F
not listed: [14] | [15] | [16] | [17] | [18] | [19]
inactive: all other assays above

O=[N+]([O-])c1cccc2cccc([N+](=O)[O-])c12
active: [14] 61.4 µM | [3] 61.4 µM
inactive: [1] | [4] | [5] | [15] | [6] | [7] | [10]

CNC(=O)O/N=C(\C)C(C)S(C)(=O)=O (stereo not drawn)
inactive: [1] | [2] | [3] | [4] | [5] | [15] | [11] | [6] | [7] | [10] | Aromatase (Homo sapiens)

CCC1(CC)C(=O)N=C(O)NC1=O
not listed: [14] | [16] | [17] | [18] | [19]
inactive: all other assays above

Fc1ccc(C(OCCN2CCN(CCCc3ccccc3)CC2)c2ccc(F)cc2)cc1
active: [1] 21.3 µM | [14] 2.11 µM | [3] 3.76 µM | [4] 21.3 µM | [16] 15.1 µM | [19] 16.8 µM | [15] 9.44 µM | [11] 7.5 µM | [7] 15.1 µM | [10] 21.1 µM | Aromatase (Homo sapiens) 18.8 µM
inactive: [17] | [18] | [8]

O=[N+]([O-])c1ccc(CCl)cc1
not listed: [9] | [14] | [16] | [17] | [18] | [19]
inactive: all other assays above

CNC(=O)CSP(=O)(OC)OC
not listed: [14] | [16] | [17] | [18] | [19]
inactive: all other assays above
